Sampled rows, rich in hits. Any-hit rate of the full collection: about 6.1%.
FLuc inh: blocks Photinus pyralis firefly luciferase activity | P08659 | purified firefly luciferase, luminescence, 8 min | Potency, µM (top dose mostly 57.1 µM), most hits filed as inhibitors | 72,000 compounds, 2.2% hits | AID 411; note: nearly all actives have a fitted effect of over 40% in size
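Firefly luciferase (PKLight detection mix) with 10 uM ATP in pH 7.2 imidazole buffer (KCl, MgCl2, Tween 20, BSA). Compounds tested across a concentration series (qHTS). Luminescence read after 8 min at ambient temperature.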
ERK AVP inh: vasopressin-driven ERK pathway inhibition | Potency, µM (series often up to 57.5 µM), actives largely listed as inhibitors | 72,000 compounds, 0.99% hits | HEK293-V1b, vasopressin-stimulated pERK AlphaScreen; note: nearly all actives have a fitted effect of over 55% in size
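HEK293 cells stably expressing V1b receptor, seeded overnight in 1% FBS, were treated with compounds for 30 min at 37C, then stimulated 5 min with 25 nM vasopressin; phospho-ERK read by AlphaScreen SureFire after lysis.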
PK Bst: pyruvate kinase (B. stearothermophilus) modulation. Potency, µM. purified pyruvate kinase, luminescence ATP production; ribose 5-phosphate activator present at AC10. 51,000 compounds, 1.2% hits. AID 361; in the data active = potency below about 11 µM; inconclusive = mostly about 12 µM to 25 µM;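 the screen sought inhibitors and activators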
HEK293 cAMP cs: raises cAMP in parental HEK293 cells, TSHR agonist counter-screen | parental HEK293 CNG cAMP sensor, membrane potential fluorescence | Potency, µM (doses to about 57.1 µM), usual class: activators | 73,000 compounds, 2.5% hits | AID 938; note: nearly all actives have a fitted effect of over 55% in size
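Counterscreen for endogenous-receptor signalling: CNG-channel HEK 293 cells report cAMP rise by membrane depolarization. After 60 min dye equilibration with 100 uM RO 20-1724, compounds incubated 30 min before bottom-read fluorescence at 590 nm.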
GBA mod: human lysosomal glucosylceramidase modulation; P04062; purified enzyme, resorufin glucoside fluorescence (screen aimed at inhibitors), 20 min; Potency, µM; 48,000 compounds, 1.1% hits; AID 360; in the data active = potency below about 15 µM; inconclusive = mostly about 16 µM to 33 µM;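 note: the screen sought inhibitors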
Target sequence (P04062 whole entry, looked up): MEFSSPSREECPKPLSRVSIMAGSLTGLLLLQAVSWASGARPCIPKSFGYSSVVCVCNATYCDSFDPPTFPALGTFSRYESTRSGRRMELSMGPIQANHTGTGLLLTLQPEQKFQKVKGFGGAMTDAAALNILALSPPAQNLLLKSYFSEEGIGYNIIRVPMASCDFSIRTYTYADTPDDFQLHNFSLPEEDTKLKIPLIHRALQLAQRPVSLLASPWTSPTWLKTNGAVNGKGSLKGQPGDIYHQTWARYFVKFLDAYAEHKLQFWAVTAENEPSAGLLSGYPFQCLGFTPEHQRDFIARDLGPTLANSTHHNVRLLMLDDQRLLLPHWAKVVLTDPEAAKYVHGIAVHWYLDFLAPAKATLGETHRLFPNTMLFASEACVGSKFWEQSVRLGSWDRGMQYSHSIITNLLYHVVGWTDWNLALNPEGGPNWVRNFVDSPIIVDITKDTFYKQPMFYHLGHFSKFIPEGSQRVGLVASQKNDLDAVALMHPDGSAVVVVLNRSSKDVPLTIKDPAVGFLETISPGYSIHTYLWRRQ
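Normal human glucocerebrosidase (0.2 nM final) was assayed with resorufin β-D-glucopyranoside (30 uM final) in 50mM citric acid/KH2PO4, 10mM sodium taurocholate, 0.01% tween-20, pH 5.9. Compounds were titrated; fluorescence (Ex 548, Em 600) read after 20 min at RT.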
TSHR agonist: TSH receptor (human) agonism; P16473; HEK293-CNG-TSHR cells (CNG channel as cAMP sensor), membrane potential dye, cAMP; Potency, µM (highest dose often 57.1 µM), usual class: activators; 73,000 compounds, 0.48% hits; AID 926; active = well fitted activation curve with a large enough effect in the main read-out, with a control signal flat, not every such curve was filed as active; inconclusive = small, poorly fitted or top-dose-only effect, or a change in a side signal; inactive = no such curve, though single readings can be large or run the other way; reference of the percent scale not stated here;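 note: the control signal comes from parental cells without the receptor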
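cAMP rise detected as CNG-channel membrane depolarization by fluorescent dye (emission 590 nm), 30 min after compound, following 60 min dye loading containing 100 uM RO 20-1724 at room temperature. Cells: TSHR/CNG HEK 293, with parental CNG HEK 293 as control.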
Numbers stand for hits; - = inactive; ? = inconclusive; . = not tested or not shown; [ ] = another dose, or the depositor's remark. Unless noted, calls come from the whole dose curve; as a rule, active = well fitted curve in the direction sought with a large enough effect; inconclusive = small, poorly fitted or top-dose-only effect, or another doubt; inactive = no such curve, though single readings can be large; an effect the other way counts as inactive or inconclusive.

SMILES | FLuc inh | ERK AVP inh | PK Bst | HEK293 cAMP cs | GBA mod | TSHR agonist
CC(=O)N1CCC2(CCCN(C(c3ccccc3)c3ccccc3)C2)CC1 | -[11.4 µM] | - | . | 15.8µM | . | ?
CC(C)C(=O)Nc1ccc(-c2nc3cccnc3o2)cc1 | 5µM | - | . | - | . | -
NCCNS(=O)(=O)c1ccc(N)cc1 | -[11.4 µM] | -[11.5 µM] | . | -[11.4 µM] | . | -[11.4 µM]
Oc1cc(O)c2c(c1)O[C@@H](c1ccc(O)c(O)c1)[C@H](O[C@@]1(c3cc(O)c(O)c(O)c3)Oc3cc(O)cc(O)c3[C@H](O)[C@@H]1O)C2 | -[11.4 µM] | -[11.5 µM] | . | -[11.4 µM] | . | -[11.4 µM]
CCC(=O)Oc1ccc(-c2nc(-c3cccnc3)no2)cc1 | 13µM | - | ? | - | 7.8 | -
O=C(Cn1cnc2c(oc3ccccc32)c1=O)N1CCCc2ccccc21 | - | - | - | - | - | -
N=C1[C@@H](O)[C@]2(I)c3ccccc3N3C(=N)[C@H](O)[C@@H]4c5ccccc5N1[C@@H]4[C@@H]32 | -[11.4 µM] | -[11.5 µM] | . | ? | . | ?
COC(=O)c1ccc(C(NC(=O)OCc2ccccc2)/C(F)=C/[C@@H](C)C(=O)NCc2nc3ccccc3s2)cc1 (stereo not given in full) | . | - | . | - | . | -
CN(C)c1ccc(/C=N/n2ncc3ccccc32)cc1 | 4µM | - | 1.9 | - | ? | -[11.4 µM]
Cc1oc(-c2ccc(F)cc2)cc1-c1nn2c(-c3ccco3)nnc2s1 | - | - | - | ? | - | ?
O=C1C2C3CCCC3=C3CCCC3C2C(=O)N1c1cccc(Cl)c1 (stereo not given) | - | - | . | ? | . | ?
CCOC(=O)C1CCN(c2nc3ccccc3nc2C(C#N)C(=O)OC(C)COC)CC1 (stereo not given) | - | . | 5.6 | . | . | .
COc1cccc(/C=N/NC(=O)c2cc(-c3ccc(C)cc3)n[nH]2)c1O | . | . | . | - | . | -
Cc1c(C(=O)OCc2ccccc2)nnn1-c1nonc1N | - | - | - | - | - | -
Nc1c(S(N)(=O)=O)cc(S(N)(=O)=O)cc1S(N)(=O)=O | -[11.4 µM] | -[11.5 µM] | . | -[11.4 µM] | . | -[11.4 µM]
CCCCc1nc2n[nH]c(N)c2c2c1CCC2 | - | 16µM | . | - | - | .
N#Cc1c(/N=C/c2cccs2)sc2c1CCC2 | 10µM | - | ? | - | - | -
CCNC(=O)[C@@H]1O[C@@H](n2cnc3c(NCc4ccccc4)ncnc32)[C@@H](O)[C@H]1O | - | . | . | 3.16µM | . | ?
COc1ccc(Cn2nnnc2C(C(C)C)N2CCN(c3ccccc3OC)CC2)cc1 (stereo not given) | - | - | - | 13µM | . | ?
COc1ccc(OC2C=CC(c3ccccc3)OC2CO)c(C(C)=O)c1 (stereo not given) | . | -[11.5 µM] | . | -[11.4 µM] | . | -[11.4 µM]
CCN1CCc2nc(NC(=O)c3ccc4c(c3)OCCO4)sc2C1 | 16µM | - | . | - | - | -
Cc1cc(N)c2cc(NC(=O)Nc3ccc4nc(C)cc(N)c4c3)ccc2n1 | -[11.4 µM] | -[11.5 µM] | . | -[11.4 µM] | . | -[11.4 µM]
COc1ccc(C(=O)Nc2cccc(C)c2)cc1S(=O)(=O)N1CCOCC1 | - | - | - | ? | - | ?
c1ccc(CSc2nnnn2-c2cccc3ccccc23)nc1 | - | - | 7.4 | - | - | -
Nc1cccc(-c2nc3ccc(N)cc3s2)c1 | 1µM | - | 0.71 | - | . | -
SMILES | FLuc inh | ERK AVP inh | PK Bst | HEK293 cAMP cs | GBA mod | TSHR agonist
c1ccc(-c2nc(N3CCCCCC3)nc(-n3ccnc3)n2)cc1 | - | - | - | - | ? | 3.98µM
CN1CCN(S(=O)(=O)c2ccc(N)cc2)CC1 | - | . | . | - | . | -
CCN=C(N)CSS(=O)(=O)O | -[11.4 µM] | -[11.5 µM] | . | -[11.4 µM] | . | -[11.4 µM]
COc1ccc(OC)c2[nH]c(=O)c(CCNC(=O)C(C)C)cc12 | - | . | . | ? | . | ?
COc1ccc(C)cc1-n1nnnc1SCc1csc(C)n1 | - | - | - | - | - | -
O=C(COc1ccccc1)Nc1cccc(-c2nnc(-c3ccccc3)o2)c1 | - | - | - | 25µM | - | ?
CS(=O)(=O)Nc1cccc(-c2ccc3ncnc(N4CCOCC4)c3c2)c1 | -[2.29 µM] | ? | . | - | . | -
COC(=O)[C@@H]1CC[C@H](C)[C@@H](c2ccc(C)cc2)N1C(=O)c1ccc(/C=N\OC[C@@H](C)[C@H](OCc2ccccc2)C(C)C)cc1 | -[11.4 µM] | -[11.5 µM] | . | -[11.4 µM] | . | -[11.4 µM]
